An excerpt weighted towards active compounds, which were near 1.3% of everything screened.
GALR2 ag: GALR2 receptor agonists, primary screen, cell-based | Galanin receptor type 2 (Homo sapiens), O43603 | GALR2-expressing cells, agonist activation read-out | activation, % (test concentration not listed) | 140,000 tested, 0.48% active | AID 803, 2007; in the data active = activation above about 5%, passing the limit was not always enough;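 also: 0% = vehicle buffer wells and 100% = reference agonist at full effect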
Target sequence (O43603 whole entry, looked up): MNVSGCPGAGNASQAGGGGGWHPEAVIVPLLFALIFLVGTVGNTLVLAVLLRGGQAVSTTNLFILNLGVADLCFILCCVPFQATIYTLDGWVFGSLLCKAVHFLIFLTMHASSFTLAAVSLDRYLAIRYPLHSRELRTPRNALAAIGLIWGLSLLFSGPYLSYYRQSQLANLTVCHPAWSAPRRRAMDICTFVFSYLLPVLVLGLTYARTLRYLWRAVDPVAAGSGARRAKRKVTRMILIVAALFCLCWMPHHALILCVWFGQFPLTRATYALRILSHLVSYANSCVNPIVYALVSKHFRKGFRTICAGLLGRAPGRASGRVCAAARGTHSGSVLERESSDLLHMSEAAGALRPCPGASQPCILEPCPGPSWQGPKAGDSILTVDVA
S1P3 antag: S1P3 receptor antagonists, primary screen, cell-based | Sphingosine 1-phosphate receptor 3 (Homo sapiens), Q99500 | CHO S1P3 NFAT-BLA reporter, FRET fluorescence, antagonist mode | inhibition, % at 4.98 µM | 170,000 tested, 0.27% active | AID 485, 2006;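 active = inhibition above the plate cutoff, the mean inhibition of test wells on that plate plus 3 SD, cut at about 28% in these data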;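 also: cells challenged with S1P at its EC80 of 0.8 µM; blue over green emission ratio from cleaved BLA substrate after 4 h stimulation; 0% = S1P-stimulated wells and 100% = unstimulated DMSO-only wells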
GALR2 blocker: GALR2 antagonists in receptor-expressing cells, primary screen; Galanin receptor type 2 (Homo sapiens), O43603; antagonist mode; inhibition, % at 4 µM; 140,000 tested, 0.39% active; AID 828, 2007;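 also: cells stimulated with galanin 1-16 at roughly its EC80; 0% = agonist challenge control and 100% = basal control without agonist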
S1P4 antag: S1P4 receptor antagonists, primary screen, cell-based | Sphingosine 1-phosphate receptor 4 (Homo sapiens), O95977 | S1P4-expressing cells, antagonist mode, reporter read-out | inhibition, % at 4.98 µM | 220,000 tested, 0.26% active | AID 1510, 2009; in the data active = inhibition above about 29%;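 also: 0% = wells stimulated with agonist and 100% = vehicle wells without agonist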
S1P4 agonist: S1P4 receptor agonists, primary screen, cell-based; 220,000 tested, 0.35% active; S1P4-expressing cell line, agonist reporter assay; AID 1509, 2009; activation, % at 4.98 µM; in the data active = activation above about 11%;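 also: 0% = DMSO vehicle and 100% = reference agonist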
GALR2 ant conf: GALR2 antagonists, retest of hits, confirmation, cell-based; shares compounds with GALR2 blocker; GALR2-expressing cells, antagonist mode, inhibition; inhibition, % at 4 µM; 480 tested, 60% active; AID 866, 2007;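 also: cells stimulated with galanin at about its EC80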
BLA inhib ctr: inhibitors of NFAT-driven beta-lactamase reporter, confirmation, counter-screen for GALR2 antagonist project, CHO NFAT-bla cells, FRET readout. shares compounds with GALR2 blocker. 480 tested, 36% active. thapsigargin-stimulated. inhibition, % at 4.2 µM;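 active = inhibition above the mean inhibition across tested compounds plus 3 SD, cut at about 27% in these data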;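 also: 0% = 500 nM thapsigargin stimulated wells and 100% = unstimulated BSA only wells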
S1P4 agonist cf: S1P4 receptor agonists, retest, confirmation, cell-based, high throughput; activation, % at 4.98 µM; shares compounds with S1P4 agonist; S1P4 agonist cell-based reporter assay; 740 tested, 7% active; in the data active = activation above about 12%;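 also: 0% = vehicle and 100% = full reference agonist response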
S1P1 agonist: S1P1 receptor agonists, human, counter-screen for S1P4 agonist project, cell-based | shares compounds with S1P4 agonist | S1P1 agonist cell-based assay, activation | activation, % at 4.98 µM | 740 tested, 4% active | AID 1563, 2009; in the data active = activation above about 21%;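 also: 0% = vehicle wells and 100% = reference agonist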
S1P4 antag conf: S1P4 receptor antagonists, human, confirmation, cell-based | shares compounds with S1P4 antag | S1P4-expressing cell line, antagonist mode, reporter read-out | inhibition, % at 4.98 µM | 520 tested, 71% active | AID 1524, 2009; in the data active = inhibition above about 30%
S1P1 antag: S1P1 receptor antagonists, human, counter-screen for S1P4 antagonist project, cell-based; 520 tested, 37% active; shares compounds with S1P4 antag; inhibition, % at 4.98 µM; cell-based S1P1 antagonist counterscreen, inhibition; in the data active = inhibition above about 40%;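 also: receptor stimulated with S1P near its EC80; 0% = agonist stimulated wells and 100% = vehicle only wells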
* marks the source's active call; other numbers are inactive results. Rule as the data show it, unless noted: active = inhibition above about 27%; inactive = the rest.

For COc1nc(NC(C)C)nc(NC(C)C)n1 the results were GALR2 ag -1, GALR2 blocker -12, S1P4 antag -6 and S1P4 agonist -1.
Screening Nc1c(C(=O)NC2CCCC2)c2nc3ccccc3nc2n1CC1CCCO1 (stereo unspecified) returned GALR2 ag 33*, S1P3 antag -32, GALR2 blocker -13, S1P4 antag -24 and S1P4 agonist 6.
COc1ccc(-c2n(-c3ccccn3)c3ccccc3[n+]2-c2ccccn2)cc1 was read as S1P3 antag 4, S1P4 antag 33*, S1P4 agonist 0, S1P4 antag conf -14 and S1P1 antag -10.
Screening COP(=O)(OC)C(NC(C)=O)C(Cl)(Cl)Cl (stereo unspecified) returned S1P3 antag -11, S1P4 antag 3 and S1P4 agonist 0.
For CCNC(=O)NC(=O)C(C)OC(=O)c1c(C)nn(Cc2ccccc2)c1Cl (stereo unspecified) the results were GALR2 ag -1, S1P3 antag 12, GALR2 blocker 0, S1P4 antag -17, S1P4 agonist 31*, S1P4 agonist cf 53* and S1P1 agonist -10.
For CCOC(=O)c1c(-n2c(C)cc(/C=C3\C(=O)NC(=O)N(C)C3=O)c2C)sc2c1CCCC2 the results were GALR2 ag -3, GALR2 blocker -3, S1P4 antag 0, S1P4 agonist 13*, S1P4 agonist cf 24* and S1P1 agonist 5.
CC1CCC/C=C/C2CC(O)CC2C(O)/C=C/C(=O)O1 (stereo unspecified) was read as GALR2 ag -1, GALR2 blocker 46*, S1P4 antag 47*, S1P4 agonist 0, GALR2 ant conf 62*, BLA inhib ctr 18, S1P4 antag conf 83* and S1P1 antag 37.
O=P(O)(Oc1ccccc1)OC(c1ccccc1)C(F)(F)F (stereo unspecified) was read as S1P3 antag -7, S1P4 antag 5 and S1P4 agonist -2.
`CCC(=NCC1CCCO1)c1c(O)n(-c2ccccc2C)c(=O)[nH]c1=O` (stereo unspecified) gave S1P3 antag -7, S1P4 antag 6, S1P4 agonist 93*, S1P4 agonist cf -3 and S1P1 agonist -8.
For CN1CCN(c2ccc(S(C)(=O)=O)cc2[N+](=O)[O-])CC1 the results were GALR2 ag -1, S1P3 antag -2, GALR2 blocker 1, S1P4 antag -10 and S1P4 agonist 0.
N#CC[N+]1(CCCNP2(=O)C=C(c3ccccc3)OC(c3ccccc3)=C2)CCOCC1 was read as S1P3 antag -5, S1P4 antag -25 and S1P4 agonist 0.
Screening O=c1[nH]c(=S)n(-c2ccc(Cl)cc2)c(O)c1/C=N/N1CCOCC1 returned S1P3 antag -3, S1P4 antag -3 and S1P4 agonist 0.
`COC(=O)c1c(C)[nH]c(C(=O)C(C)[N+]23CCN(CC2)CC3)c1C` (stereo unspecified) gave S1P3 antag -19, S1P4 antag -10 and S1P4 agonist 0.
Screening CN1C2CCC1CC(OC(=O)c1cc(Cl)cc(Cl)c1)C2 (stereo unspecified) returned GALR2 ag -2, GALR2 blocker -13, S1P4 antag 1 and S1P4 agonist -2.
For Cc1nn(Cc2ccccc2Cl)c(Cl)c1C(=O)OCC(=O)NCc1ccco1 the results were GALR2 ag 1, S1P3 antag -17, GALR2 blocker -1, S1P4 antag -17 and S1P4 agonist 1.
Screening COC(=O)C1CN(C#N)N(c2ccc(Cl)cc2)C12c1ccccc1-c1ccccc12 (stereo unspecified) returned GALR2 ag -3, GALR2 blocker 78*, S1P4 antag 66*, S1P4 agonist 0, GALR2 ant conf 87*, BLA inhib ctr 92*, S1P4 antag conf 121* and S1P1 antag 94*.
Screening O=C(Nc1c(F)cc(F)cc1F)c1cccn(Cc2ccccc2)c1=O returned S1P3 antag -13, S1P4 antag -16 and S1P4 agonist 2.
For CCOC(=O)c1ccc(NC(=O)c2c(O)[nH]c(=O)[nH]c2=O)cc1 the results were GALR2 ag 0, S1P3 antag 8, GALR2 blocker 6, S1P4 antag 1 and S1P4 agonist -2.
For COc1ccc2nc3oc(C(=O)N4CCC5(CC4)OCCO5)cc3cc2c1 the results were S1P3 antag 8, S1P4 antag 4 and S1P4 agonist -2.
For CC1(C)C[C@H]2C=C(C=O)[C@]3(C=O)C[C@]3(C)[C@H]2C1 the results were GALR2 ag -2, S1P3 antag 0, GALR2 blocker 55*, S1P4 antag 70*, S1P4 agonist -6, GALR2 ant conf 92*, BLA inhib ctr 99*, S1P4 antag conf 115* and S1P1 antag 118*.
Screening Cc1ccc(O)c(C(=O)c2cc(C(=O)NCCC(C)C)c(=O)n(CCC(C)C)c2)c1 returned S1P3 antag -4, S1P4 antag 10, S1P4 agonist 15*, S1P4 agonist cf -3 and S1P1 agonist -11.
`CCNC(=O)NC(=O)C(C)OC(=O)c1c(C)nn(Cc2ccccc2Cl)c1Cl` (stereo unspecified) gave GALR2 ag 1, S1P3 antag 1, GALR2 blocker 8, S1P4 antag -41, S1P4 agonist 31*, S1P4 agonist cf 43* and S1P1 agonist 0.

Screens as filed in PubChem.
